Measurements taken from the supplement of paper PMC4466236.
Whole data set: some 33,000 sequences, median “E-score (dimensionless, -0.5 to 0.5)” near -0.058, cut for the highest 2% near 0.35. Only a selection was taken, and the highest values are over-represented in it overall.

Test system: MvaT
Test: PBM 8-mer E-score (mean of HK and ME arrays) (E-score (dimensionless, -0.5 to 0.5)); higher = stronger relative binding preference
Method in brief: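 Full-length P. aeruginosa MvaT, with glutathione S-transferase fused to its N-terminus (cloned into pTH6838 by isothermal assembly), was tested by protein binding microarray using a previously described protocol. Two universal double-stranded 60-mer arrays (ME and HK) were used, each with a constant 25-mer primer region and a variable 35-mer region covering all 8-mers. The rank-based 8-mer E-score (-0.5 to 0.5) is the mean of the two arrays, parsed with a custom Python script.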

Row | Sequence | PBM 8-mer E-score
1 | GCTATATA | 0.402
2 | AAGTTTGA | 0.289
3 | ATTTTAAA | 0.383
4 | GGATATTA | 0.332
5 | ATAAATTA | 0.42
6 | AGGCATAA | -0.0265
7 | CTGGCAAC | 0.0118
8 | ATAATGGA | 0.238
9 | GTGATAAA | 0.211
10 | ATATGCCA | 0.181
11 | GATTAAAA | 0.217
12 | GCGTATAA | 0.201
13 | AAGTACTA | 0.257
14 | TAATAAAA | 0.389
15 | AAAAGTGC | 0.142
16 | ACTTAAGT | 0.314
17 | ACCTCTAC | -0.178
18 | TCAAGTGA | -0.00408
19 | ACTCGTGA | -0.0788
20 | CGTAGGTA | -0.029
21 | AGTAGAGA | 0.0385

Row | Sequence | PBM 8-mer E-score
22 | AACTCTTA | 0.21
23 | TATTTTCA | 0.277
24 | CATAATCA | 0.227
25 | CAGTGTCC | -0.176
26 | AGTTAACG | 0.204
27 | AGGTGGGC | -0.177
28 | CGCTGGAA | -0.092
29 | ATATTACC | 0.293
30 | AGGCGAGA | -0.0992
31 | AACCCGTC | -0.0101
32 | ATAACAAC | 0.228
33 | CGGAGGGA | -0.311
34 | CTATTTGA | 0.229
35 | ATACTATA | 0.377
36 | ATCGACAC | -0.0169
37 | ACAACCTG | -0.038
38 | CTGTTATA | 0.359
39 | GATTGTAA | 0.109
40 | TGCAGGCA | -0.0892
41 | CTCATAAC | -0.0784
42 | CATTTTAA | 0.176
